Source: PubChem BioAssay AID589 (National Center for Advancing Translational Sciences (NCATS), 2007)
Hit rate of the full screen: of about 59,000 compounds, about 6,200 (11%) were called active. Inconclusive results (about 9%) are left out. This is one part of a sample in which actives are shown more often than they occur. Cut-off read from the data, not from the text of the source: active = max dye-equivalent concentration above about 10 nM; inconclusive = mostly about 1.1 nM to 9.6 nM; inactive = weaker than that.

Assay: qHTS Assay for Spectroscopic Profiling in 4-MU Spectral Region
Conditions: compound autofluorescence, 340/450 nm, 4-MU equivalents; stronger effect = higher value
Summary of the method: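 Compounds in 100 mM Tris, pH 8.0, sat 15 min at room temperature before fluorescence was read at 340 nm excitation/450 nm emission; a per-plate six-point 4-MU standard curve converted signals to dye-equivalent concentration at each compound concentration.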

| Structure (SMILES) | max dye-equivalent concentration |
| --- | --- |
| CC(=O)N1CCC2(CCCN(c3ncccn3)C2)CC1 | inactive |
| Clc1ccc(Cc2nn3c(-c4ccncc4)nnc3s2)cc1 | inactive |
| COc1ccc(CC(=O)Nc2nc3n(n2)C(c2ccccc2)CC(=O)N3)cc1OC (centres undefined) | inactive |
| CCC1=C(C(=O)OC)C(c2cc(OC)ccc2OC)C(C#N)=C(N)O1 (centres undefined) | inactive |
| Cc1ccc2c(c1)c1ncn(CCC3=CCCCC3)c(=O)c1n2C | 38 nM (active) |
| O=C(O)c1cccc(S(=O)(=O)NCCO)c1 | inactive |
| Cc1cc(C)c2nc(N3CCCC3)c(C#N)cc2c1 | 130 nM (active) |
| Cc1ccc(NC(=O)Cn2nc(C)c3ccccc3c2=O)c(C)c1 | inactive |
| C=CCn1c(C2CC(=O)N(c3ccc(C)cc3)C2)nc2ccccc21 (centres undefined) | inactive |
| O=c1c2ccccc2nnn1CSc1nc2sc3c(c2c(=O)n1CC1CCCO1)CCC3 (centres undefined) | inactive |
| Cc1nnc(NC2=NCCCCC2)o1 | inactive |
| O=C(c1ccccc1)c1ccc(OC(=O)N2CCCC2)cc1 | inactive |
| CCCCOC(=O)c1[nH]c(C)c(C(=O)OC)c1C | 360 nM (active) |
| CC(=O)N=c1ncn(CC(COC(C)=O)OC(C)=O)c2nc[nH]c12 (centres undefined) | inactive |
| Cc1cc(C(F)(F)F)n2ncc(-c3ccccc3)c2n1 | 12 nM (active) |
| CN1CCc2[nH]nc(-c3n[nH]c4c3CN(C)CC4)c2C1 | inactive |
| COC(=O)c1ccccc1NC(=O)Cn1nc(C(F)(F)F)c2c1CCC2 | inactive |
| O=C(Nc1ccc(Oc2ccccc2)cc1)c1ccco1 | inactive |
| COCCn1c(=O)c(-c2cccs2)nc2cnc(N3CCN(C)CC3)nc21 | 14 nM (active) |
| CCCN1CC=C2C(C#N)=C(N)C(C#N)(C#N)C(c3cc(OC)ccc3OC)C2C1 (centres undefined) | 120 nM (active) |
| COc1cc(OC)c(C(=O)NC2CC(C)(C)NC(C)(C)C2)cc1OC | inactive |
| O=C1C(=O)N(CCN2CCOCC2)C(c2ccccn2)/C1=C(/O)c1ccc(Cl)cc1 (centres undefined) | inactive |
| CC(NCCO)C(=O)C12CC3CC(CC(C3)C1)C2 (centres undefined) | 36 nM (active) |

| Structure (SMILES) | max dye-equivalent concentration |
| --- | --- |
| CN(C)/C=C/c1c(C#N)c(=O)ncn1Cc1ccccc1 | inactive |
| O=C1c2ccccc2C(=O)N1CCc1nn[nH]n1 | inactive |
| CC(C)Cn1c(CCC(=O)O)ccc1-c1cccs1 | 350 nM (active) |
| Cc1ccc(Cn2nnc3c(=O)n(CC(=O)N4CCCCC4)cnc32)cc1 | inactive |
| COc1ccc(C(=O)N(Cc2ccc(N(C)C)cc2)C2CCS(=O)(=O)C2)cc1 (centres undefined) | inactive |
| COc1cc(-c2nnc(Cn3cc(C(F)(F)F)ccc3=O)o2)cc(OC)c1OC | inactive |
| Cn1cccc1C(=O)Nc1nccs1 | inactive |
| Cc1cc(C)nc(NC(=O)C(C)N2C(=O)c3ccccc3C2=O)n1 (centres undefined) | inactive |
| CCSc1nc(C)nc2c1oc1ccccc12 | inactive |
| CCOC(=O)N1CCN(C(=O)c2n[nH]c(=O)c3ccccc23)CC1 | inactive |
| O=C(c1ccncc1)N1CCC2(CCCN(C(c3ccccc3)c3ccccc3)C2)CC1 | inactive |
| CC(=O)N1CCN(CCN=CC2=C(O)CC(C)(C)CC2=O)CC1 | inactive |
| O=C(c1ccco1)N1CCC2(CC1)CCN(c1ncccn1)CC2 | inactive |
| COc1ccc(-c2nnc(SCC(=O)c3cccs3)o2)c(OC)c1 | inactive |
| Cc1cc(C)c2c(n1)nn1c(-n3ccnc3)cc(C)nc21 | 240 nM (active) |
| Cn1cc(-c2nc3cnc(N4CCNCC4)nc3n(CCC#N)c2=O)c2ccccc21 | inactive |
| Cc1ccc(-n2ncc3c(N4CCN(c5ccc(F)cc5)CC4)ncnc32)c(C)c1 | inactive |
| CCOc1ccc(C(C)C)cc1S(=O)(=O)n1nc(C)cc1C | inactive |
| Cc1ccc(C)c(NC(=O)C2CC(=O)N(C(C)C)C2)c1 (centres undefined) | inactive |
| C=CCn1c(SCC(=O)Nc2nc3ccccc3s2)nnc1-c1ccccc1O | inactive |
| O=C(c1cc(C(F)(F)F)cc(C(F)(F)F)c1)N1CCC[C@@]2(CCN(c3ccccn3)C2)C1 | inactive |
| COC(=O)c1[nH]c2ccccc2c1NS(=O)(=O)c1ccc(OC)cc1OC | inactive |
| CCOc1cc(S(=O)(=O)NC2CC(C)(C)NC(C)(C)C2)ccc1F | inactive |

| Structure (SMILES) | max dye-equivalent concentration |
| --- | --- |
| O=C(Nc1ccccc1)Nc1ccccc1C(=O)NCc1ccco1 | inactive |
| COC(=O)c1c(NC(=O)CSc2nncs2)sc2c1CCCCC2 | inactive |
| COc1ccc(OC)c(NC(=O)CSc2nc(N)c(-c3ccccc3)c(=O)[nH]2)c1 | inactive |
| CC(C)n1c(SCC(=O)Nc2ccccc2N2CCCCC2)nc2c1c(=O)n(C)c(=O)n2C | inactive |
| CCn1c(SCC(=O)NCc2ccco2)nnc1-c1ccc(N)cc1 | inactive |
| CN1CCN(CC(=O)C23CC4CC(CC(C4)C2)C3)CC1 | inactive |
| CC(C)(C)NCC[C@@H](O)c1cc(C(F)(F)F)nc2c(C(F)(F)F)cccc12 | inactive |
| CC(C)OCCCNc1ncnc2c1[nH]c1ccc(F)cc12 | 12 nM (active) |
| CCC(C(=O)N1CCOCC1)n1c(C(=O)OC)cc2occc21 (centres undefined) | inactive |
| CCOC(=O)CN(C(=O)CN1CCOCC1)c1ccc(Br)cc1 | inactive |
| Cc1c(C(=O)N2CCOCC2)[nH]c2ccc(OCc3ccccc3)cc12 | inactive |
| Cc1cc(NC(=O)c2cnn3cccnc23)n(-c2ccccc2)n1 | inactive |
| COc1ccc2[nH]c3cc4c(=O)c5cc(OC)ccc5[nH]c4cc3c(=O)c2c1 | inactive |
| CC(=O)c1cc2c(cc1N)OCO2 | inactive |
| CCOc1cccc(-c2nnc3sc(COc4ccc(OC)cc4)nn23)c1 | inactive |
| CCCNS(=O)(=O)c1ccc2c(c1)CCCN2C(C)=O | inactive |
| Cn1c(/C(C#N)=C2/CCCCCN2)nc2ccccc21 | 22 nM (active) |
| Cc1ccc2nc(-c3ccc(SCC(=O)Nc4cc(C)on4)nc3)[nH]c2c1 | 33 nM (active) |
| O=C(NC1(C(F)(F)F)N=C2SCCN2C1=O)c1ccco1 (centres undefined) | inactive |
| Cc1nc(C)c(C(=O)Nc2ccc(C)c(F)c2)o1 | inactive |
| Cc1nc(Nc2ccc3c(c2)OCCO3)c2nnn(Cc3ccccc3Cl)c2n1 | 640 nM (active) |
| C=CCn1c(SCC(=O)NC23CC4CC(CC(C4)C2)C3)nc(O)cc1=O | inactive |
| CC12C(=O)N(n3cnnc3)C(=O)C1C1C=CC2C1 (centres undefined) | inactive |

| Structure (SMILES) | max dye-equivalent concentration |
| --- | --- |
| O=C(NCc1cn2ccsc2n1)Nc1cccc(Cl)c1 | inactive |
| c1ccc2c(CNn3cnnc3)cccc2c1 | inactive |
| Cc1cc(C)c(C)c(S(=O)(=O)Nc2ccc(O)cc2)c1C | inactive |
| CC(C)c1ccc(N2CC(C(=O)Nc3nccs3)CC2=O)cc1 (centres undefined) | inactive |
| NC(=O)C1CCN(C(=O)c2ccc(C(F)(F)F)cc2)CC1 | inactive |
| COc1ccc2[nH]c(=O)c(CN(Cc3nnnn3CCc3ccccc3)CC3CCCO3)cc2c1 (centres undefined) | 360 nM (active) |
| O=c1cc(CO)oc(CN2CCC(Cc3ccccc3)CC2)c1O | inactive |
| Cc1c(NC(=O)c2coc(=O)c(Br)c2)c(=O)n(-c2ccccc2)n1C | 190 nM (active) |
| Fc1ccc2[nH]c3c(N4CCSCC4)ncnc3c2c1 | 47 nM (active) |
| CC(=O)Nc1cccc2c1[n+]([O-])c(C)c(C)[n+]2[O-] | inactive |
| Cc1nn(C)c(C)c1S(=O)(=O)N1CCc2ccccc21 | inactive |
| CS(=O)(=O)N1CCC2(CC1)CN(Cc1cc(C(F)(F)F)cc(C(F)(F)F)c1)C2 | inactive |
| O=c1[nH]c(-c2cccs2)nc2ccccc12 | inactive |
| CC1Cc2ccccc2N1C(=O)Cn1cnc2ccccc2c1=O (centres undefined) | inactive |
| COc1cccc(-c2cc3nc4c(c(N5CCC6(CC5)OCCO6)n3n2)CCCC4)c1 | 100 nM (active) |
| O=C(NC(=O)c1ccc(Cl)c(Cl)c1)OC1CCS(=O)(=O)C1 (centres undefined) | inactive |
| CCOC(=O)N1CCN(Cc2oc(CO)cc(=O)c2O)CC1 | inactive |
| Cn1c(=O)n(C)c2cc(C(=O)Nc3ccc4c(c3)OCO4)ccc21 | inactive |
| CCCN(CCC)CCNC(=O)c1cc2c(C)nc3ccccc3c2o1 | 17 nM (active) |
| O=C(Nc1nc2ccc(S(=O)(=O)N3CCCC3)cc2s1)C1CCCO1 (centres undefined) | inactive |
| CC(=O)c1cnc(Nc2nc(C)c3cc(C)ccc3n2)nc1C | inactive |
| COc1ccc2[nH]c3c(=O)n(Cc4ccco4)cnc3c2c1 | 92 nM (active) |
| Cc1cc(N2CCN(Cc3ccc4c(c3)OCO4)CC2)n2ncnc2n1 | inactive |

| Structure (SMILES) | max dye-equivalent concentration |
| --- | --- |
| COCc1nnc(NC(=O)CS(=O)(=O)Cc2ccccc2)s1 | inactive |
| COc1ccc(-c2csc(N3CCN(Cc4ccc5c(c4)OCO5)CC3)n2)cc1 | inactive |
| Cc1ccc2c(NC(=O)C3CC3)cccc2n1 | inactive |
| O=C(c1c(Cl)nc2sccn12)N1CCCc2ccccc21 | inactive |
| O=C(NCc1ccco1)c1cc2sccc2n1Cc1ccc(F)cc1 | inactive |
| c1ccc2c(NCC3CCCO3)nc(-c3ccncc3)nc2c1 (centres undefined) | inactive |
| COC(=O)NC1(C(F)(F)F)NC(=O)N(C2CCCCC2)C1=O (centres undefined) | inactive |
| N#C/C=C1\Sc2ccccc2C(=O)N1CC(=O)N1CCN(S(=O)(=O)c2ccccc2)CC1 | 18 nM (active) |
| CCOC(=O)c1sc(NC(=O)CSc2nnc(-c3ccco3)o2)c(C(=O)OCC)c1C | inactive |
| O=C(Nc1ccon1)c1sc2ccccc2c1Cl | inactive |
| O=c1oc2cc(O)ccc2cc1-c1ccc(F)cc1 | 95 nM (active) |
| CC1(CCC(=O)OC2CCCCC2)OCCO1 | inactive |
| CCn1c(=N)n(CC(=O)c2cccc(OC)c2)c2ccccc21 | inactive |
| COc1ccccc1NC(=O)CSc1nc2sc(C)c(C)c2c(=O)n1Cc1ccco1 | inactive |
| Cc1ccc(S(=O)(=O)NCC(=O)N(CC(=O)NC2CCCCC2)Cc2ccco2)cc1 | inactive |
| COc1ccc2[nH]c3ccc(OC)cc3c2c1 | 200 nM (active) |
| CCCCNC(=O)CSc1nnc(-c2ccco2)n1C | inactive |
| COc1cccc(Cn2c(=O)c(CCc3ccccc3)nc3cnc(N(C)C)nc32)c1 | 22 nM (active) |
| O=C(O)c1ccc(NC(=O)c2cccs2)cc1 | inactive |
| CC1(C)Oc2ccc(C(=O)N3CCOCC3)cc2N(CC(=O)Nc2ccccc2)C1=O | inactive |
| CCCn1c(=NC(C)=O)c(C(=O)OCC)cc2c(=O)n3ccccc3nc21 | 3500 nM (active) |
| Cc1cc(C)n2nc(C(=O)Oc3ccc4c(c3)OCO4)nc2n1 | inactive |
